This note sets out measurements from PubChem BioAssay (EPA / NIEHS).

Results filed as inconclusive are left out. Active and inactive are the calls of the source. How the source made its calls, unless noted: active means hit-call score of the fitted dose curve at least 0.9, where 1 is the maximum; inconclusive means response in the unintended direction; inactive means score below 0.9.

The test system of one experiment is IYD (gene 389434). Description: CCTE_GLTED_hIYD: CCTE's human Iodotyrosine Deiodinase (xIYD) Inhibition Assay, Great Lakes Toxicology and Ecology Division (GLTED) Lab (AID 2284317).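 Further: cell-free human IYD enzyme made in baculovirus insect cells; iodide freed from monoiodotyrosine measured by cerium arsenite color change at 420 nm.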 The method in brief:
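Cell-free; baculovirus/insect-cell hIYD + MIT substrate + chemical, 3 h. Dowex column cleanup, then Ce4+/As3+ Sandell-Kolthoff read at A420 nm. Triplicate plates; normalized to 3-nitro-L-tyrosine (positive) and DMSO/NaOH (solvent).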

The test system of another experiment is SERPINA7 (gene 6906). Description: CCTE_GLTED_hTBG: CCTE's human Thyroxine-binding Globulin (TBG) Inhibition Assay, Great Lakes Toxicology and Ecology Division (GLTED) Lab (AID 2284343).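 Further: active chemicals lower fluorescence versus DMSO baseline by displacing probe.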 The gist of the method: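 Fluorescence (ex 380/em 475) reports ANSA displaced from human TBG after a 2 h incubation with test chemical, without cells. Loss of signal indicates displacement, with DMSO serving as baseline.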

The nature of experiment [1]: CCTE_Mundy_HCI_iCellGluta_NOG_NeuriteLength: CCTE's Neurite Outgrowth Assay in iCellGluta cells for Neurite Length, Mundy Lab (AID 2284318). The method in brief: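 Automated high-content imaging of betaIII-tubulin (Alexa Fluor-488) and Hoechst-stained cells gave neurite length, normalized to the DMSO baseline.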
The nature of experiment [2]: IUF_NPC1_cytotoxicity_72hr: Cytotoxicity Assessment at 72 hours in the Leibniz Research Institute for Environmental Medicine (IUF) Neural Progenitor Cell Proliferation Assay (NPC1) (AID 2284332).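 Further: rising LDH signal means more cytotoxicity.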 The gist of the method: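 LDH in supernatant, resazurin→resorufin fluorescence (RFU), 72 h exposure, no re-dosing. Cells: primary hNPC spheres, one per well, EGF+FGF medium, 37C/5% CO2, pH 7.2-7.6. Fit: positive direction vs baseline and dynamic range.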

Experiment [3] in a line: CCTE_Mundy_HCI_iCellGluta_NOG_NeuronCount: CCTE's Neurite Outgrowth Assay in iCellGluta cells for Neuron Count, Mundy Lab (AID 2284340).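 Further: cells fixed about 48 h after compound addition.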 The gist of the method: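 Neuron count read by automated high-content imaging of Hoechst 33342 and betaIII-tubulin/Alexa Fluor-488 labelling in human iPSC glutamatergic neurons. Activity fitted relative to DMSO.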
The nature of experiment [4]: CCTE_Mundy_HCI_iCellGluta_NOG_NeuriteCount: CCTE's Neurite Outgrowth Assay in iCellGluta cells for Neurite Count, Mundy Lab (AID 2284342).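 Further: chemical exposure about 48 hours starting 2 hours after plating.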 The method, then: CCTE_Mundy_HCI_iCellGluta_NOG is a multiplexed, cell-based-readout assay that uses iCell GlutaNeurons from FUJIFILM Cellular Dynamics, Inc. (FCDI), human glutamatergic enriched neurons derived from induced pluripotent stem (iPS) cells, with measurements taken at 50.33 hours after chemical dosing in a microplate: 96-well plate.CCTE_Mundy_HCI_iCellGluta_NOG_NeuriteCount is one of four components of the CCTE_Mundy_HCI_iCellGluta_NOG assay. It measures neurite outgrowth related to number of neurites using High Content Imaging of fluorescently labelled markers.Data from the assay component CCTE_Mundy_HCI_iCellGluta_NOG_NeuriteCount was analyzed at the endpoint CCTE_Mundy_HCI_iCellGluta_NOG_NeuriteCount in the positive analysis fitting direction relative to DMSO as the negative control and baseline of activity. Using a type of morphology reporter, loss-of-signal activity can be used to understand developmental effects.
Exposure starts 2 hours post-plating by adding 10 ul of the working solution to 90 ul of media in the wells for a 1/10 dilution. Forty-eight hours after chemical treatment cells are fixed by direct addition of 100 ul of warm (37C) Dulbecco's phosphate buffered saline (DPBS) fixative solution containing 8% paraformaldehyde, 8% sucrose, and 0.1% of 3 mg/ml Hoechst 33342 into each well. Primary antibodies are prepared by dilution in Immunocytochemical Staining Buffer (ISB), 10X Dulbecco's PBS, 0.1% Saponin, 5% Bovine Serum Albumin, 0.5% NaN3 (Sodium Azide) and betaIII-tubulin (rabbit anti-betaIII-tubulin, 1:800) followed by Alexa Fluor-488 secondary (1:500) to label neuronal cell bodies and neurites. A Cellomics ArrayScan VTi HCS Reader is used for automated image acquisition and analysis of neurite outgrowth.

A short description of experiment [5]: CCTE_Deisenroth_5AR_NBTE_donor: CCTE's 5alpha-reductase NanoBRET Target Engagement Assay […], Deisenroth Lab (AID 2284319; active means hit-call score of the fitted dose curve at least 0.9, where 1 is the maximum; inactive means score below 0.9). The settings on record: actives raise or lower the signal. The gist of the method: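 SRD5A2-NanoLuc, HEK293T, 20 h expression. Chemical 10 nM - 29.9 uM, 8 conc, duplicate; 3 h preincubation + 2 h testosterone tracer. Nano-Glo substrate plus extracellular NanoLuc inhibitor; donor lum 460 nm. DMSO baseline, bidirectional fit.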
For orientation: In BRET a luciferase serves as donor, and the signal depends on an acceptor being close.

The nature of experiment [6]: CCTE_Deisenroth_5AR_NBTE_acceptor: CCTE's 5alpha-reductase NanoBRET Target Engagement Assay - Autofluorescence Screen, Deisenroth Lab (AID 2284321; active means hit-call score of the fitted dose curve at least 0.9, where 1 is the maximum; inactive means score below 0.9). The settings on record: actives raise or lower the signal. The method in brief: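 Acceptor-channel fluorescence flags artifacts, with excitation fixed at 460 nm. Nominal 100 uM chemical samples were read in triplicate runs, and signal changes were fitted in both directions relative to DMSO.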

Another experiment has as its system SRD5A2 (gene 6716). Description: CCTE_Deisenroth_5AR_NBTE_ratio: CCTE's 5alpha-reductase NanoBRET Target Engagement Assay - Ratio, Deisenroth Lab (AID 2284322; active means hit-call score of the fitted dose curve at least 0.9, where 1 is the maximum; inactive means score below 0.9). The settings on record: actives raise or lower the signal. The gist of the method: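 SRD5A2-NanoLuc HEK293T; cmpd 10 nM-29.9 uM, 3 h preinc + testosterone tracer 2 h; NanoBRET ratio 650/460; bidirectional fit vs DMSO.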

A short description of experiment [7]: CCTE_Padilla_ZF_Score.Craniofacial: CCTE's 144 Hour Post-fertilization zebrafish Assay Score for Craniofacial Malformation, Padilla Lab (AID 2284405; active means hit-call score of the fitted dose curve at least 0.9, where 1 is the maximum; inactive means score below 0.9). The method in brief: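 Craniofacial defects were scored at 6 dpf by two blinded observers using stereomicroscopy. Exposure of wild-type embryos began at 6–8 hpf in sealed wells of 10% Hanks' solution at 26C, with chemical removed by rinsing at 5 dpf.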

Experiment [8] is described as follows: CCTE_Padilla_ZF_Score.Edema: CCTE's 144 Hour Post-fertilization zebrafish Assay Score for Edema Malformation, Padilla Lab (AID 2284406; active means hit-call score of the fitted dose curve at least 0.9, where 1 is the maximum; inactive means score below 0.9). The gist of the method: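 Edema scored at 6 dpf by two blinded observers under a stereo microscope, in single outbred wild-type larvae exposed from 6-8 hpf in sealed wells (Hanks', 26C, 14:10 h light) and chemical-free after a 5 dpf rinse.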

On to `Nc1ccc(N)cc1`, for which the outcome in the experiment with IYD (gene 389434) was inactive. Besides, the AC50 (in general, the concentration at which the activity in the assay is half-maximal) in the experiment on SERPINA7 (gene 6906) is 20.3 µM (active).
In the case of `CC1(C)[C@H](C(=O)O[C@H](C#N)c2cccc(Oc3ccccc3)c2)[C@@H]1/C=C(\Cl)C(F)(F)F`, the molecule was classed as inactive in experiment [1], in experiment [2], in [3] and in experiment [4].
Consider `O=[N+]([O-])c1ccccc1O`, for which the call in experiment [5] and in experiment [6] was inactive. Further, the concentration at half-maximal activity (AC50) in the experiment on SRD5A2 (gene 6716) is 50 µM (active).
For the molecule `O=S(=O)(F)C(F)(F)C(F)(F)C(F)(F)C(F)(F)F`, the molecule was classed as inactive in [7] and in experiment [8].
`CC(F)(F)CC(F)(F)F`: the call in experiment [7] and in experiment [8] was inactive.
Consider `Oc1c(Br)cc(Br)cc1Br`, for which the AC50 in the experiment with SERPINA7 (gene 6906) is 10.3 µM (active).
Still for that read-out and setting: with `O=C(NC(=O)c1c(F)cccc1F)Nc1cc(Cl)c(OC(F)(F)C(F)C(F)(F)F)cc1Cl` (centres undefined) the figure was 19.5 µM (active).
Regarding `C=CCOC(F)(C(F)(F)F)C(F)(F)F`, the call in experiment [7] and in experiment [8] was inactive.
Regarding `O=C(CCl)Nc1ccccc1`, the result in the experiment with IYD (gene 389434) was inactive.
Take `CCC[CH2][Sn]([Cl])([Cl])[CH2]CCC`: the half-maximal activity concentration (AC50) was 4.46 µM (active) in experiment [5], 5.59 µM (active) in experiment [6] and 13 µM (active) with SRD5A2 (gene 6716).
Take `O=C(O)COc1cc(Cl)c(Cl)cc1Cl`: the half-maximal activity concentration (AC50) with SERPINA7 (gene 6906) was 45.6 µM (active).
On to `CS(=O)(=O)c1ccc(C(=O)C2C(=O)CCCC2=O)c(Cl)c1COCC(F)(F)F`, for which the AC50 in experiment [1] is 25 µM (active); in experiment [4], 25.3 µM (active). Moreover, the call in [2] and in experiment [3] was inactive.
Turning to `O=S1OC[C@@H]2[C@H](CO1)[C@]1(Cl)C(Cl)=C(Cl)[C@@]2(Cl)C1(Cl)Cl` (some centres undefined), the call in [2] was inactive.
In the case of `CCCCCCCCCCCCc1cccc(S(=O)(=O)O)c1`, the figures for the AC50 in the experiment on IYD (gene 389434) and in the experiment with SERPINA7 (gene 6906) were 89.9 µM (active) and 22.2 µM (active), respectively.
With `CCOCn1c(-c2ccc(Cl)cc2)c(C#N)c(Br)c1C(F)(F)F`, the half-maximal activity concentration (AC50) is 14.1 µM (active) in [1]; 50.4 µM (active) in experiment [2]; 27.1 µM (active) in experiment [3]; 21.3 µM (active) in experiment [4]; 2.12 µM (active) in the experiment with SERPINA7 (gene 6906).
`N#CCCC(Br)(C#N)CBr` (centres undefined): the concentration at half-maximal activity (AC50) is 62.1 µM (active) in experiment [5], 54.4 µM (active) in experiment [6] and 69.9 µM (active) in the experiment on SRD5A2 (gene 6716).
Consider `CCOP(=S)(OCC)O/N=C(\C#N)c1ccccc1`, for which the call in experiment [5] and in experiment [6] was inactive. Moreover, the half-maximal activity concentration (AC50) is 20.1 µM (active) in the experiment with SRD5A2 (gene 6716) and 20.6 µM (active) in the experiment with SERPINA7 (gene 6906).
For the molecule `Cc1ccccc1OP(=O)(Oc1ccccc1C)Oc1ccccc1C`, the concentration at half-maximal activity (AC50) in experiment [1] is 8.67 µM (active); in experiment [3], 13.5 µM (active); in experiment [4] it was 12.5 µM (active).
